Assay results published in ChEMBL document CHEMBL1961873, “Compounds: GSK PKIS; Assays: Nanosyn kinase panel” (2012).

How the values were obtained:
[1] = target: Tyrosine-protein kinase SYK (Homo sapiens) (UniProt P43405); conditions: at 1 µM
[2] = target: T1, Tyrosine-protein kinase Tec (Homo sapiens) (UniProt P42680); conditions: at 0.1 µM
T1 sequence (whole entry): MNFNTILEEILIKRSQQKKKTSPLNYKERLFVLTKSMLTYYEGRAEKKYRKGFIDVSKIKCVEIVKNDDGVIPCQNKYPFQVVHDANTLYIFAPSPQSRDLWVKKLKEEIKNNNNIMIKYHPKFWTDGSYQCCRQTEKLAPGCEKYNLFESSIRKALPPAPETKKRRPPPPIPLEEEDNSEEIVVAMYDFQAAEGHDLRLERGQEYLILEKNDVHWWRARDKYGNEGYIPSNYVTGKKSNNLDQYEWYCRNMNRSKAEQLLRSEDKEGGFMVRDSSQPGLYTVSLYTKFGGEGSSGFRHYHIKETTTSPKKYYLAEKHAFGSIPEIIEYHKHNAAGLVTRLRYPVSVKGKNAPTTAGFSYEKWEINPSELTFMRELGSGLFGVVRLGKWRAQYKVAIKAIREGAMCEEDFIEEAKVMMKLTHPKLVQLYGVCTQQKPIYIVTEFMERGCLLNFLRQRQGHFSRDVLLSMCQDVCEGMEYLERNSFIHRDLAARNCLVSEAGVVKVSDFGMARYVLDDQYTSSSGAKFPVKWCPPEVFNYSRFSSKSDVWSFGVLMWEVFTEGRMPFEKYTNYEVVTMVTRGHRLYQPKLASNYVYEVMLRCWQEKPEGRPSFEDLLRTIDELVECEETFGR

[3] = target: T1, Tyrosine-protein kinase Tec (Homo sapiens); conditions: at 1 µM
[4] = target: Angiopoietin-1 receptor (Homo sapiens) (UniProt Q02763); conditions: at 0.1 µM
Sequence of Angiopoietin-1 receptor (Homo sapiens) (Q02763 whole entry): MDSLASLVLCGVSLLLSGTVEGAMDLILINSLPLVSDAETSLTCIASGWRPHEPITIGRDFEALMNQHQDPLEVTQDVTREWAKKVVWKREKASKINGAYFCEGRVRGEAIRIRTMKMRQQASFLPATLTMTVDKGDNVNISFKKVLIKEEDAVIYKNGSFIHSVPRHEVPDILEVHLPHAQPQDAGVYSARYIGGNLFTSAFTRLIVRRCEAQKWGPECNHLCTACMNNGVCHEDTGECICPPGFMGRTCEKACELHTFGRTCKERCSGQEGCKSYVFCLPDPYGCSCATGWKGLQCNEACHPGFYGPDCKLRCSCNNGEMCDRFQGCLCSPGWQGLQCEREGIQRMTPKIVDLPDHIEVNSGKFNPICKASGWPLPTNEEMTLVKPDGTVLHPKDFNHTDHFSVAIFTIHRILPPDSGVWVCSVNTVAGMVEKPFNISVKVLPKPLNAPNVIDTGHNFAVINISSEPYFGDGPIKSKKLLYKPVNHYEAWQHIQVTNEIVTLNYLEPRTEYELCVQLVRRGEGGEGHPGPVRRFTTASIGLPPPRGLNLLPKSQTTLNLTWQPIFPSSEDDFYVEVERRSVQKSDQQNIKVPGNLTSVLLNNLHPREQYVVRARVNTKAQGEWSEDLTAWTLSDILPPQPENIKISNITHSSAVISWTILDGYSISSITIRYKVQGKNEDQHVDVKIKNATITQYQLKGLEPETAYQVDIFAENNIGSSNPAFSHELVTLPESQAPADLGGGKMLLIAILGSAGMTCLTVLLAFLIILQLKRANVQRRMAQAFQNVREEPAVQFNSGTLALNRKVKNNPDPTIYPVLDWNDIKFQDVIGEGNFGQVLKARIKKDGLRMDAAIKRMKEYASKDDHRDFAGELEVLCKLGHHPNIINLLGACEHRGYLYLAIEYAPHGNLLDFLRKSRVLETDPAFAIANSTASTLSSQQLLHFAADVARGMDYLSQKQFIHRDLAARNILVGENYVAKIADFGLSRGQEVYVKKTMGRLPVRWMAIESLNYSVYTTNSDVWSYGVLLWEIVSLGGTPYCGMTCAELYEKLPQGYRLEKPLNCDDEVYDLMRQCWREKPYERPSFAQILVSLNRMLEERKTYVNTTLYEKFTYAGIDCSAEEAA

[5] = target: Angiopoietin-1 receptor (Homo sapiens) (UniProt Q02763); conditions: at 1 µM
[6] = target: T2, Non-receptor tyrosine-protein kinase TNK1 (Homo sapiens) (UniProt Q13470); conditions: at 0.1 µM
T2 sequence (whole entry): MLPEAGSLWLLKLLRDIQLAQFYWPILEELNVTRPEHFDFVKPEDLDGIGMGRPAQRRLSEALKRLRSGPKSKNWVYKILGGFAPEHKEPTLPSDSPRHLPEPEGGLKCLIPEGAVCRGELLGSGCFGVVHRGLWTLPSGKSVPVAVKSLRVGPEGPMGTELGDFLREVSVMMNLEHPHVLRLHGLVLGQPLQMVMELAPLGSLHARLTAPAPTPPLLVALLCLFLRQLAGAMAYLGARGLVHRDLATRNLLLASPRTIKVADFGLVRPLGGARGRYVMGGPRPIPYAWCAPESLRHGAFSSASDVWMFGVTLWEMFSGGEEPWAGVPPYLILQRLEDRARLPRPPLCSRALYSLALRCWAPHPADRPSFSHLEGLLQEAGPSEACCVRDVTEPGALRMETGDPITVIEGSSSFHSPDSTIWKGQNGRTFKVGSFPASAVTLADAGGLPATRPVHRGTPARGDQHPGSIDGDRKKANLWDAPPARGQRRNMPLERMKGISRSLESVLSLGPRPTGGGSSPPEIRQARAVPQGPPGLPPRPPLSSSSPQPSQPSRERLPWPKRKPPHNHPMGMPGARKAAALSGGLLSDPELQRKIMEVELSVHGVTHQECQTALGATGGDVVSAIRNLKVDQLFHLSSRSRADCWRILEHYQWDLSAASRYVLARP

[7] = target: T2, Non-receptor tyrosine-protein kinase TNK1 (Homo sapiens); conditions: at 1 µM
[8] = target: Activated CDC42 kinase 1 (Homo sapiens) (UniProt Q07912); conditions: at 0.1 µM
[9] = target: Activated CDC42 kinase 1 (Homo sapiens) (UniProt Q07912); conditions: at 1 µM
[10] = target: High affinity nerve growth factor receptor (Homo sapiens) (UniProt P04629); conditions: at 0.1 µM
Sequence of High affinity nerve growth factor receptor (Homo sapiens) (P04629 33-796 limits assumed): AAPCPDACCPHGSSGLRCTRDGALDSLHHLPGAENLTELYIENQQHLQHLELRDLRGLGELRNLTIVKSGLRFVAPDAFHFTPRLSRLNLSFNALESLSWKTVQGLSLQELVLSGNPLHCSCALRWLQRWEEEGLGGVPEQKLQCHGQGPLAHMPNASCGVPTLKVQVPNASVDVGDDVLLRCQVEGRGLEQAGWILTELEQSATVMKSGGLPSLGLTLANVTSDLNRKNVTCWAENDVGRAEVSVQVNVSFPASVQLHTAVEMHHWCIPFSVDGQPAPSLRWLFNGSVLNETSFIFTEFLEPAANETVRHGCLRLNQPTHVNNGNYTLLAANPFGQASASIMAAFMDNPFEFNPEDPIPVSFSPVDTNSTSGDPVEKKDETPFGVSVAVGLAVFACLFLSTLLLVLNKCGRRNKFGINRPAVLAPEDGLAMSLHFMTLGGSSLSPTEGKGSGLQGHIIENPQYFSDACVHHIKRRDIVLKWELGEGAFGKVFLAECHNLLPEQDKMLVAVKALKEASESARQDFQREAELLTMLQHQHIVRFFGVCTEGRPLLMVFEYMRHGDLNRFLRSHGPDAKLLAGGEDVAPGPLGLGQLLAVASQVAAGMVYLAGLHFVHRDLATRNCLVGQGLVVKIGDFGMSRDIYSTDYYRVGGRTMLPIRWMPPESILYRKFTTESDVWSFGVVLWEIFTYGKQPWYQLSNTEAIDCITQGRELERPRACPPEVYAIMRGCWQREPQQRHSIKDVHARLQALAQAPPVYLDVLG

[11] = target: High affinity nerve growth factor receptor (Homo sapiens) (UniProt P04629); conditions: at 1 µM
[12] = target: BDNF/NT-3 growth factors receptor (Homo sapiens) (UniProt Q16620); conditions: at 0.1 µM
Sequence of BDNF/NT-3 growth factors receptor (Homo sapiens) (Q16620 32-822 limits assumed): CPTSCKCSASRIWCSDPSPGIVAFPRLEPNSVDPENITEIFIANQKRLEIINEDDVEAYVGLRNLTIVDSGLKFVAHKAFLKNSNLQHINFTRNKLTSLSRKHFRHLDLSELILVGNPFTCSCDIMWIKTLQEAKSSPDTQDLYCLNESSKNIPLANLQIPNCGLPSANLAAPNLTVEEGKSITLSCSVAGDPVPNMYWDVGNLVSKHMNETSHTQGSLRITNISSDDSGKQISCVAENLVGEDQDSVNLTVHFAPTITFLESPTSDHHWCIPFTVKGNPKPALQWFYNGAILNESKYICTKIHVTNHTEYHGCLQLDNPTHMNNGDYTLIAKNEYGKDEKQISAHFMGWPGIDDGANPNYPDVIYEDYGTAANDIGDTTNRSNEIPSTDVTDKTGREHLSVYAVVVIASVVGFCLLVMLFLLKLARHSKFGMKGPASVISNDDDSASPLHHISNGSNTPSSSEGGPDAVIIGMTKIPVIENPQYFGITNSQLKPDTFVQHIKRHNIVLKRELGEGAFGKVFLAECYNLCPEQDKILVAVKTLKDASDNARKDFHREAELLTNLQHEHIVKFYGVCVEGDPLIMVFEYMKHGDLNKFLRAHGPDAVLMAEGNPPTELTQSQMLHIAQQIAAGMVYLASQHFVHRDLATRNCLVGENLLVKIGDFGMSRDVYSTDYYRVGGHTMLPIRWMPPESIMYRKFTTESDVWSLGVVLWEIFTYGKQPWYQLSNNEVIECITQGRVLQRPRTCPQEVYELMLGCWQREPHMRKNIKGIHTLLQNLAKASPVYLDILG

[13] = target: BDNF/NT-3 growth factors receptor (Homo sapiens) (UniProt Q16620); conditions: at 1 µM
[14] = target: NT-3 growth factor receptor (Homo sapiens) (UniProt Q16288); conditions: at 0.1 µM
Sequence of NT-3 growth factor receptor (Homo sapiens) (Q16288 32-839 limits assumed): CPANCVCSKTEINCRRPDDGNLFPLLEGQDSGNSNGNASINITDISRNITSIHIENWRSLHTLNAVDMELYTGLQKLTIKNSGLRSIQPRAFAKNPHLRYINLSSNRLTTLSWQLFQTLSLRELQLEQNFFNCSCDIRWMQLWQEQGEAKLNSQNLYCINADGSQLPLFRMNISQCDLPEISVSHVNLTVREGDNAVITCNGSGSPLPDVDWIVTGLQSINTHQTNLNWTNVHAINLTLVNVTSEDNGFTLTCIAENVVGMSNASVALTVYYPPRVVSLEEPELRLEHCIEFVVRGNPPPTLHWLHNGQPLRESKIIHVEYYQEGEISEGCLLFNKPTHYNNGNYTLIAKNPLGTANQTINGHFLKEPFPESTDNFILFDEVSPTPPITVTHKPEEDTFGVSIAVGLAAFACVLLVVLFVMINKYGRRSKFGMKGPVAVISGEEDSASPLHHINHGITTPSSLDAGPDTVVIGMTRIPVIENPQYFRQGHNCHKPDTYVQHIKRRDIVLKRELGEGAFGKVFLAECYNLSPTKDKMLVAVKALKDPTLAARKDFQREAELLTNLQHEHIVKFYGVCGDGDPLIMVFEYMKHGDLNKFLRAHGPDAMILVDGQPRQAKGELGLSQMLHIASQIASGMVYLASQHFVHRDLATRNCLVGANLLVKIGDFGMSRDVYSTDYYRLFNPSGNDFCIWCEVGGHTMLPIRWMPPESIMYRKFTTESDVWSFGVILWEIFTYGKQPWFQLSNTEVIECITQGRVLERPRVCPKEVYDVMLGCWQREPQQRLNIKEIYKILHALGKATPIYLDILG

[15] = target: NT-3 growth factor receptor (Homo sapiens) (UniProt Q16288); conditions: at 1 µM
[16] = target: T3, Tyrosine-protein kinase TXK (Homo sapiens) (UniProt P42681); conditions: at 0.1 µM
T3 sequence (whole entry): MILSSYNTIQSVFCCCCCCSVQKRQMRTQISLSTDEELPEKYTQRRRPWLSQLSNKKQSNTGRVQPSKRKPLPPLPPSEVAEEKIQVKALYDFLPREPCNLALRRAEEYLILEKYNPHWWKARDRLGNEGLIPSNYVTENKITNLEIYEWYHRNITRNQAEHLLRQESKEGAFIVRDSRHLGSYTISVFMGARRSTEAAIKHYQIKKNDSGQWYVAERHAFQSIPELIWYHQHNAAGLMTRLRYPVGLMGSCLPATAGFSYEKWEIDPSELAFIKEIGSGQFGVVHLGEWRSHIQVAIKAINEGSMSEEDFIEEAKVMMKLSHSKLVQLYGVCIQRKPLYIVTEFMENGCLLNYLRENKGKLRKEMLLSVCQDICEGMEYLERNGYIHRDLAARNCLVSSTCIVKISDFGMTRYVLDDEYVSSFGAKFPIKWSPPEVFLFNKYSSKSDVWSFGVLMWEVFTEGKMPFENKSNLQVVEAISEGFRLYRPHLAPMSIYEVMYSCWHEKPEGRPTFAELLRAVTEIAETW

[17] = target: T3, Tyrosine-protein kinase TXK (Homo sapiens); conditions: at 1 µM
[18] = target: Non-receptor tyrosine-protein kinase TYK2 (Homo sapiens) (UniProt P29597); conditions: at 0.1 µM;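 further: each value is a mean of the inhibition readings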
Sequence of Non-receptor tyrosine-protein kinase TYK2 (Homo sapiens) (P29597 whole entry): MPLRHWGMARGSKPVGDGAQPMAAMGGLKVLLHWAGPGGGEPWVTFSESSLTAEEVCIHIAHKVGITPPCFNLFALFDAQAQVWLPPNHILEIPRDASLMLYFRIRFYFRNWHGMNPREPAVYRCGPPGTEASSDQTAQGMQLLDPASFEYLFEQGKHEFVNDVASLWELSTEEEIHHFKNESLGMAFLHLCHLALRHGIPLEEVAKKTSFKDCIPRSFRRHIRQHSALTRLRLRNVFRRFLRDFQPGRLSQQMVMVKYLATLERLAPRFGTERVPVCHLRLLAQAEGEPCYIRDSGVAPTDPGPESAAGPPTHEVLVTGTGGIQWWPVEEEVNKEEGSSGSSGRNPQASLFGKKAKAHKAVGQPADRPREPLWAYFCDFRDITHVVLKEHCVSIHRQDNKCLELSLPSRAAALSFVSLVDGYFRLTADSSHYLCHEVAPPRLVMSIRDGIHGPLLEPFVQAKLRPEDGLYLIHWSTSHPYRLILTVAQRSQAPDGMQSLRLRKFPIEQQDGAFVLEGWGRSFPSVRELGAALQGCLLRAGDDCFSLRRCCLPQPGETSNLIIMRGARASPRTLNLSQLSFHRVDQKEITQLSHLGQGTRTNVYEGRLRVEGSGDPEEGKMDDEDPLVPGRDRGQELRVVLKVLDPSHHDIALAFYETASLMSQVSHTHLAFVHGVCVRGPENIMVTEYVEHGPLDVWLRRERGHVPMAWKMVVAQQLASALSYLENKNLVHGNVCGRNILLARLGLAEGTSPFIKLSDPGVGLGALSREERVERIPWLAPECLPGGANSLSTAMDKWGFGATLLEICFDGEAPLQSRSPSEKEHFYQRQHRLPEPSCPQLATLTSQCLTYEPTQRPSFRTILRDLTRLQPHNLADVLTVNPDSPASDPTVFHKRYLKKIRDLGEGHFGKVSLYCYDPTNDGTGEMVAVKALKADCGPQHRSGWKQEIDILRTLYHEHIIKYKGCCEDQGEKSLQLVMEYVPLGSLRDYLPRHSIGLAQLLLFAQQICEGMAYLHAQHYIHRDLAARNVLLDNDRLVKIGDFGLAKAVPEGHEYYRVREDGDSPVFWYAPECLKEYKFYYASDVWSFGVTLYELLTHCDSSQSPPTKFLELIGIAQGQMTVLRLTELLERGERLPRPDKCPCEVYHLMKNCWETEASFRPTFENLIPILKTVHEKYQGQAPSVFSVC

[19] = target: T4, Dual specificity protein kinase TTK (Homo sapiens) (UniProt P33981); conditions: at 1 µM;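 further: reported figures are mean TTK inhibition at 1 µM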
T4 sequence (whole entry): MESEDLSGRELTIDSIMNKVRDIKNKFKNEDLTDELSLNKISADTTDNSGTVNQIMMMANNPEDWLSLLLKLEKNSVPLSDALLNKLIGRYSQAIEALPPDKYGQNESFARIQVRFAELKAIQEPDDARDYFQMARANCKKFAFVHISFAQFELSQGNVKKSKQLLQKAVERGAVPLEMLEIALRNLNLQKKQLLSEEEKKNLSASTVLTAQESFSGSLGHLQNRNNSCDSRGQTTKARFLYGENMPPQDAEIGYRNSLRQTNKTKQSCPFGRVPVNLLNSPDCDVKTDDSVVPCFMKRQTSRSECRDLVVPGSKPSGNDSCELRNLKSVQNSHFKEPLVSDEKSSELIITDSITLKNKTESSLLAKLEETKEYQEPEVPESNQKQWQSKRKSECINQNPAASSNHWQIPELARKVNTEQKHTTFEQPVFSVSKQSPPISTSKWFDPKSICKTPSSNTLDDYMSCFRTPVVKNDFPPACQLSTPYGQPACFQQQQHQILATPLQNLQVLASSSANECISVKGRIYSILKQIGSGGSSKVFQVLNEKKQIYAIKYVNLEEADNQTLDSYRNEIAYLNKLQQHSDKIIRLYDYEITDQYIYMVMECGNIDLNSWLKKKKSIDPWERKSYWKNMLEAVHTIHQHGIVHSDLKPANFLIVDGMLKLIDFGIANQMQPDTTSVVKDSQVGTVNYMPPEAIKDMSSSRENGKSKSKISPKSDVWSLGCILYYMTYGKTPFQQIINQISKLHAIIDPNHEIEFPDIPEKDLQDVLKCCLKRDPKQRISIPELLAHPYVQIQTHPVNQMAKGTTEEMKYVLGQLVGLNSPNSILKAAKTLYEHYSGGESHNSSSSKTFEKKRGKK

[20] = target: T5, Aurora kinase A (Homo sapiens) (UniProt O14965); conditions: at 0.1 µM;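 further: each reported value is a mean percent inhibition of Aurora-A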
T5 sequence (whole entry): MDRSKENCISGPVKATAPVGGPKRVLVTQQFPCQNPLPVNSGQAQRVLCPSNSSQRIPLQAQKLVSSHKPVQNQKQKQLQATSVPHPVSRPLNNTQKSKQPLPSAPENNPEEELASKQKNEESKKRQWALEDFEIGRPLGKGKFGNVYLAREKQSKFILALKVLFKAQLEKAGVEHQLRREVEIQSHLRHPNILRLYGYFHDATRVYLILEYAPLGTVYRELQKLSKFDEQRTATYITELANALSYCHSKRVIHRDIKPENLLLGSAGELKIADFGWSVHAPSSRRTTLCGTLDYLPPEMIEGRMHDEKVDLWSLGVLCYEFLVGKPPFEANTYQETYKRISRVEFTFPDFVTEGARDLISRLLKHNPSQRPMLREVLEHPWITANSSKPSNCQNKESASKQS

Structure (SMILES)	inhibition [1]	inhibition [2]	inhibition [3]	inhibition [4]	inhibition [5]	inhibition [6]	inhibition [7]	inhibition [8]	inhibition [9]	inhibition [10]	inhibition [11]	inhibition [12]	inhibition [13]	inhibition [14]	inhibition [15]	inhibition [16]	inhibition [17]	inhibition [18]	inhibition [19]	inhibition [20]
COc1cc(C=NNc2ncnc3c2cnn3-c2ccccc2)ccc1O	43.1%	4.48%	12.9%	13%	52.4%	10.8%	51.1%	1.06%	5.3%	3.95%	14.3%	5.2%	33.1%	5.23%	34.6%	3.66%	5.94%	-0.09%	10.5%	23%
CCCN1CCC(Oc2cc(Nc3nc(Nc4cccc(F)c4C(N)=O)c4cc[nH]c4n3)c(OC)cc2Cl)CC1	2.76%	1%	3.16%	4.02%	10.1%	-2.66%	1.46%	-0.19%	2.16%	2.22%	5.14%	-1.93%	3.41%	-1.48%	5.25%	2.84%	3.46%	0.33%	33.7%	0.38%
O=C1NC(=O)C(c2cccc(Cl)c2)=C1Nc1ccc(O)c(Cl)c1	0.79%	1.84%	1.44%	1.54%	3.61%	0.52%	8.8%	-0.75%	-0.58%	-3.23%	2.57%	-0.13%	0.31%	-0.33%	1.68%	2.35%	3.52%	3.26%	4.84%	2.24%
CS(=O)(=O)CCNCc1ccc(-c2ccc3ncnc(Nc4ccc(OCc5cccc(F)c5)c(C(F)(F)F)c4)c3c2)o1	1.13%	3.58%	4.26%	4.55%	5.67%	4.87%	10.5%	0.57%	1.13%	1.7%	-0.52%	2.14%	2.72%	2.59%	3.16%	3.11%	3.02%	-4.14%	7.39%	4.12%
Cn1cc(C=C2C(=O)Nc3cccnc32)c2ccccc21	-2.64%	2.46%	8.75%	2.82%	5.24%	4.27%	9.9%	0.71%	1.72%	13.9%	66%	25.3%	75.5%	20.5%	71.6%	2.53%	6.47%	-0.05%	22.8%	5.95%
COc1ccc(-c2ccncc2)cc1C(N)=O	0.26%	6.14%	5.31%	5.23%	6.4%	3.12%	5.16%	1.17%	2.39%	1.19%	6.42%	3.52%	3.6%	4.78%	4.79%	4.98%	5.36%	-2.48%	8.41%	2.92%
COc1cc2ncn(-c3cc(OCc4ccccc4C(F)(F)F)c(C(N)=O)s3)c2cc1OC	-7.75%	-1.86%	7.03%	6.11%	20.9%	12.5%	59.1%	0.63%	6.53%	2.57%	5.01%	6.06%	10.2%	5.07%	10.4%	-5.47%	2.84%	-1.61%	10.1%	1.39%
CN1CCC(C(=O)Nc2n[nH]c3nnc(-c4ccccc4)cc23)CC1	-1.15%	3.47%	4.52%	2.55%	7%	2.98%	7.95%	1.4%	1.85%	0.43%	1.65%	2.71%	5.68%	2.52%	6.56%	2.62%	4.13%	-3.53%	15%	3.39%
O=C(Nc1n[nH]c2nc(-c3ccco3)c(Br)cc12)C1CC1	-0.45%	4.92%	9.1%	7.26%	13.7%	2.22%	-0.4%	0.93%	0.24%	3.1%	3.72%	-0.07%	1.56%	1.75%	4.33%	2.71%	5.55%	-1.26%	-3.66%	2.52%
Cc1ccc(NC(=O)c2ccnc(N3CCCC3)c2)cc1-c1ccc(C(=O)NCC2CC2)cc1	-1.46%	0.49%	3.83%	1.03%	5.42%	2.43%	-2.64%	1.07%	1.27%	1.92%	2.28%	3.47%	1.15%	3.16%	3.39%	-1.04%	0.09%	-3.05%	16.9%	0.15%
NC(=O)c1cccc(Nc2nccc(Nc3cccc4[nH]ncc34)n2)c1	25.4%	17.4%	62.5%	9.12%	47.5%	6.88%	58.3%	5.44%	47.8%	0.29%	6.83%	0.06%	14.1%	1.25%	12.9%	15.8%	55.1%	4.66%	9.28%	36.4%
